An excerpt weighted towards active compounds, which were near 19% of everything screened.
HT1080-NT tox: qHTS for induction of synthetic lethality in tumor cells producing 2HG: qHTS for the HT-1080-NT fibrosarcoma cell line; HT-1080-NT fibrosarcoma viability, CellTiter-Glo ATP luminescence, 48 h; Potency, µM (highest dose often 46.1 µM), actives largely listed as cytotoxic; 1.6% of 360,000 active;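 also: NT is the 2HG producing partner of a matched IDH1 knockdown line; nearly all actives have a fitted effect of over 55% in size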
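HT-1080-NT; 750 cells/well; 5% FBS RPMI; 48 h compound, 37 degrees C; CellTiter-Glo luminescence; curve fitting and curve-class assignment.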
ELG1 DNA repair: qHTS screen for small molecules that inhibit ELG1-dependent DNA repair in human embryonic kidney (HEK293T) cells expressing luciferase-tagged ELG1; HEK293T ELG1-luciferase reporter, luminescence, 16 h; DNA damage induced by 5-fluorouridine; Potency, µM (highest dose often 46.1 µM), actives largely listed as inhibitors; 2.3% of 330,000 active; also: nearly all actives have a fitted effect of over 55% in size
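Luminescence from the luciferase reporter, measured 30 min after ONE-Glo reagent at room temperature, was the read-out. Beforehand, 2,000 cells per well were exposed for 16 hr at 37 °C to 5-fluorouridine together with compound or vehicle.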
TDP1 cell CPT: qHTS for Inhibitors of human tyrosyl-DNA phosphodiesterase 1 (TDP1): qHTS in cells in presence of CPT; chicken DT40 Tdp1-/-;hTDP1 cells + 20 nM CPT, ATP luminescence, 48 h; Potency, µM (top dose mostly 46.2 µM), actives largely listed as inhibitors; 12% of 420,000 active; also: nearly all actives have a fitted effect of over 55% in size
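Cell growth measured by CellTiter-Glo luminescence after a minimum 48 h, 37 C compound exposure with 20 nM CPT in Tdp1-knockout DT40 cells stably expressing hTDP1, seeded 400/well; qHTS titration format.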
HT1080 IDH1KD tx: qHTS for induction of synthetic lethality in tumor cells producing 2HG: qHTS for the HT-1080-IDH1KD cell line | HT-1080 IDH1 knockdown viability, ATP luminescence, 48 h | Potency, µM (doses to about 46.1 µM), hits mostly cytotoxic | 2% of 360,000 active
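Assay cells: HT-1080 with IDH1 knockdown, 750 per well, RPMI/5% FBS. Exposure: 48 h at 37 °C following 2 h pre-incubation. Read: CellTiter-Glo luminescence; fitted concentration-response, curve class assigned.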
DT40 TDP1 no CPT: qHTS for Inhibitors of human tyrosyl-DNA phosphodiesterase 1 (TDP1): qHTS in cells in absence of CPT. DT40 Tdp1-/- hTDP1 cells, no CPT, ATP luminescence, 48 h. Potency, µM (highest dose often 46.2 µM), usual class: inhibitors. 15% of 420,000 active. AID 686978, 2013; also: nearly all actives have a fitted effect of over 55% in size
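DT40 Tdp1-/-;hTDP1 cells, no CPT (DMSO vehicle only), 400 cells/well; compounds pin-transferred; ≥48 hr, 37 °C; CellTiter-Glo 30 min RT dark, luminescence read.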
IL1B secr inh: qHTS for Inhibitors of Inflammasome Signaling: IL-1-beta AlphaLISA Primary Screen. AID 743279, 2014. activity change, % at 57.5 µM. 4.7% of 360,000 active. THP-1 LPS/ATP IL-1B secretion, AlphaLISA, 16 h; active compounds read low; in the data active = activity change below about -50%; inconclusive = mostly about -30% to -49%
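THP-1 cells pretreated 1 hr with compounds (up to 57.5 uM final), then stimulated with LPS (250 ng/mL final) plus ATP (1.25 mM final); secreted IL-1B measured by AlphaLISA after 16 hr, decreased signal indicating inhibition.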
Numbers stand for hits; – = inactive; ? = inconclusive; · = not tested or not shown; ! = not active in a repeat; [ ] = remark or other dose. Unless noted, calls follow the shape of the dose curve; as a rule, active = well fitted curve in the direction sought with a large enough effect; inconclusive = small, poorly fitted or top-dose-only effect, or another doubt; inactive = no such curve, though single readings can be large; an effect the other way counts as inactive or inconclusive.

SMILES | HT1080-NT tox | ELG1 DNA repair | TDP1 cell CPT | HT1080 IDH1KD tx | DT40 TDP1 no CPT | IL1B secr inh
COc1ccccc1OCc1nc(C#N)c(N2CCCC2)o1 | – | – | – | – | – | –
C=CCC[C@@H](Cc1ccc(F)cc1)C(=O)OC[C@@H](Cc1c[nH]c2ccccc12)NC(=O)[C@H](CC=C)CC(=O)NCCO | – | – | ? | – | 18.4µM | –
C/C=C/COC(=O)c1[nH]c2c(c1C)C(=O)CC(c1ccco1)C2 (stereo not drawn) | 1µM | – | 0.29µM | 0.65µM | 0.21µM | –
N#CCCN(C(=O)CN1CCN(S(=O)(=O)c2ccc3c(c2)OCCO3)CC1)c1ccc(F)cc1 | – | – | – | – | – | –
COc1ccc(NC(=O)CSCc2cc(=O)n3cc(C)sc3n2)cc1 | – | – | – | – | – | –
COc1ccc(C(C(=O)NC2CCCC2)N(C(=O)c2ccoc2C)c2ccc(C)cc2)cc1 (stereo not drawn) | – | – | 18µM | – | 16µM | –
O=C(NCC(c1cccnc1)N1CCN(Cc2ccccc2)CC1)C(=O)Nc1ccc(Cl)cc1 (stereo not drawn) | · | · | 13µM | · | 7.3µM | ·
Cc1ccc(N2NC(=O)/C(=C\c3cc4c(cc3[N+](=O)[O-])OCO4)C2=O)cc1C | – | ? | ? | – | ? | -105
COCCN(C(=O)CCC(=O)Nc1cc(C)on1)C(C(=O)NC1CCCC1)c1ccc(C(C)C)cc1 (stereo not drawn) | – | – | – | – | ? | –
CCc1nc2c(OCc3cccc(Cl)c3)cccn2c1N(C)C(=O)C(C)C | – | · | 16µM | – | 18µM | –
CC(=O)c1c(OC(=O)c2ccccc2Br)ccc2c(C)cc(=O)oc12 | – | – | – | – | – | –
NNC(=S)NC1CCCCC1 | – | – | 6.5µM | – | 5.8µM | –
c1cc2c3c(cccc3c1)NC1(CCC3(CC1)Nc1cccc4cccc(c14)N3)N2 | 21µM | ? | 9.2µM | ? | 13µM | –
Cc1ccc2c(c1)C(c1ccc(F)cc1)N(C(=O)c1ccc(S(=O)(=O)N3CCCCC3)cc1)CC(=O)N2 (stereo not drawn) | · | · | 18µM | · | ? | ·
CN(CC1CCCN(CCc2ccc(F)cc2)C1)C(=O)CCC(N)=O (stereo not drawn) | – | – | – | – | – | –
Cc1cc(SCC(=O)Nc2cccc(S(=O)(=O)NC3=NCCCCC3)c2)nc2ccccc12 | – | ? | ? | – | ? | -57
C#CC[N+](C)(C)C(C#Cc1ccccc1)CC=C (stereo not drawn) | – | – | 12µM | ? | 18µM | -73
COc1ccc(C(O)(CCC(C)C)C(CN2CCOCC2)c2ccccc2)cc1 (stereo not drawn) | – | ? | 23µM | – | 21µM | ?
O=C(NCCCN1CCOCC1)c1cnn(-c2ncc3c(n2)-c2ccccc2CC3)c1C1CC1 | · | · | –[9.04 µM] | · | – | ·
O=c1c2ccccc2nc2n1-c1ccccc1CCC2 | – | – | ? | – | 16µM | –
COCCCN1CC(=O)N2C(c3cccc(OC)c3OC)c3[nH]c4ccccc4c3C[C@H]2C1=O (stereo partly drawn) | – | – | – | – | – | –
CN(CC(=O)Nc1ccc(N2CCOCC2)cc1)CC(=O)Nc1ccc(Cl)cc1[N+](=O)[O-] | – | ? | ? | – | 26µM | –
COc1cc2nc(CCc3ccccc3)oc(=O)c2cc1OC | – | – | – | – | – | –
O=C(NC1CC1)c1sc2cc(F)ccc2c1Cl | – | ? | – | – | ? | –
Cc1onc(-c2ccccc2)c1C(=O)N/N=C/c1ccc(Br)cc1 | – | – | ? | – | – | ?
CC1(C)CC(=O)C(=C2SCCCS2)C(=O)C1 | – | – | – | – | – | –
COc1ncc2nc(C)c(=O)n(C)c2n1 | · | · | – | · | – | ·
CCCN(C)C[C@H]1OCc2cnnn2CCCC(=O)N([C@H](C)CO)C[C@@H]1C | – | · | – | – | – | –

Compound activity: PubChem, National Center for Advancing Translational Sciences (NCATS)
